The whole screen tested about 5,500 compounds, of which about 2,000 (36%) were called active. About 18% were inconclusive and are not listed. Rule as the data show it: active = normalized growth mostly below about 0.91 (no sharp cut-off); inconclusive = no clear call, values can overlap the other calls; inactive = mostly above about 0.92. The list shows a part of the results.
Experiment: chemical genetic growth profiling, strain panel (AID 1159580);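 also: tested at 20 µM; growth read once vehicle control cultures reached saturation at 30 °C; 1 = growth at the plate median or of vehicle wells; lower values mean less growth of the strain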
Details: S. cerevisiae deletion strains, growth OD

Measured: normalized growth

COc1ccc(-c2cc(=O)c3ccccc3o2)cc1OC
inactive: locus YAL013W, strain DEP1, stronger effect = lower value 1.01 | locus YAL021C, strain ccr4, stronger effect = lower value 0.942 | locus YBR021W, strain FUR4, stronger effect = lower value 0.896 | locus YBR171W, strain sec66, stronger effect = lower value 0.917 | locus YBR229C, strain ROT2, stronger effect = lower value 1.04 | locus YCL029C, strain bik1, stronger effect = lower value 0.974 | locus YCR088W, strain abp1, stronger effect = lower value 0.929 | locus YDL005C, strain med2, stronger effect = lower value 0.919 | locus YDL040C, strain nat1, stronger effect = lower value 0.939 | locus YDL074C, strain BRE1, stronger effect = lower value 0.981 | locus YDL101C, strain DUN1, stronger effect = lower value 1.02 | locus YDL185W, strain tfp1, stronger effect = lower value 1.03 | locus YDL192W, strain arf1, stronger effect = lower value 0.989 | locus YDR001C, strain nth1, stronger effect = lower value 0.93 | locus YDR101C, strain arx1, stronger effect = lower value 0.95 | locus YDR150W, strain NUM1, stronger effect = lower value 1.05 | locus YDR159W, strain sac3, stronger effect = lower value 0.904 | locus YDR162C, strain NBP2, stronger effect = lower value 1.01 | locus YDR195W, strain ref2 1.13 | locus YDR297W, strain sur2, stronger effect = lower value 0.927 | locus YDR318W, strain mcm21, stronger effect = lower value 0.999 | locus YDR334W, strain swr1, stronger effect = lower value 0.922 | locus YDR335W, strain msn5, stronger effect = lower value 0.925 | locus YDR388W, stronger effect = lower value 1.01 | locus YDR502C, strain sam2, stronger effect = lower value 0.925 | locus YEL061C, strain CIN8, stronger effect = lower value 1.03 | locus YER015W, strain faa2, stronger effect = lower value 0.932 | locus YER016W, strain bim1, stronger effect = lower value 0.933 | locus YER110C, stronger effect = lower value 1.04 | locus YER111C, strain swi4, stronger effect = lower value 0.913 | locus YER155C, strain BEM2, stronger effect = lower value 1.07 | locus YER167W, strain BCK2, stronger effect = lower value 1.05 | locus YGL086W, strain mad1, stronger effect = lower value 0.982 | locus YGL248W, strain PDE1, stronger effect = lower value 0.97 | locus YGR135W, strain pre9, stronger effect = lower value 0.955 | locus YGR252W, strain gcn5, stronger effect = lower value 0.819 | locus YHR027C, strain rpn1, stronger effect = lower value 0.93 | locus YHR030C, strain SLT2, stronger effect = lower value 1.06 | locus YHR079C, strain IRE1 (second series), stronger effect = lower value 1.03 | locus YHR094C, strain hxt1, stronger effect = lower value 1.03 | locus YHR129C, strain ARP1, stronger effect = lower value 1.03 | locus YHR200W, strain rpn10, stronger effect = lower value 1.03 | locus YIL066C, strain RNR3, stronger effect = lower value 1.01 | locus YIL073C, strain SPO22, stronger effect = lower value 0.925 | locus YIL125W, strain kgd1, stronger effect = lower value 0.976 | locus YIR030C, strain dcg1, stronger effect = lower value 1.02 | locus YJL092W, strain hpr5, stronger effect = lower value 0.923 | locus YJL095W, strain BCK1, stronger effect = lower value 0.973 | locus YJL115W, strain asf1, stronger effect = lower value 0.928 | locus YJL129C, strain trk1, stronger effect = lower value 0.901 | locus YJL134W, strain LCB3, stronger effect = lower value 1.05 | locus YJL154C, strain vps35, stronger effect = lower value 0.938 | locus YJL168C, strain set2, stronger effect = lower value 1.03 | locus YJL187C, strain SWE1 (second series), stronger effect = lower value 0.982 | locus YJR043C, strain POL32, stronger effect = lower value 0.979 | locus YJR075W, strain HOC1, stronger effect = lower value 1.03 | locus YKL068W, stronger effect = lower value 1.03 | locus YKL085W, strain MDH1 (second series), stronger effect = lower value 1.03 | locus YKL085W, strain MDH1, stronger effect = lower value 1.03 | locus YKL190W, strain CNB1, stronger effect = lower value 1.03 | locus YKR001C, strain vps1, stronger effect = lower value 0.96 | locus YKR026C, strain gcn3, stronger effect = lower value 0.93 | locus YKR091W, strain srl3, stronger effect = lower value 0.935 | locus YLL041C, strain sdh2, stronger effect = lower value 0.941 | locus YLR027C, strain aat2, stronger effect = lower value 0.926 | locus YLR039C, strain RIC1, stronger effect = lower value 0.963 | locus YLR058C, strain SHM2, stronger effect = lower value 1.01 | locus YLR102C, strain apc9, stronger effect = lower value 1.03 | locus YLR262C, strain YPT6, stronger effect = lower value 0.875 | locus YLR268W, strain sec22, stronger effect = lower value 0.936 | locus YLR330W, strain CHS5, stronger effect = lower value 1.04 | locus YLR342W, strain FKS1 (second series), stronger effect = lower value 0.873 | locus YLR357W, strain rsc2, stronger effect = lower value 0.948 | locus YLR371W, strain rom2, stronger effect = lower value 1.04 | locus YLR384C, strain iki3, stronger effect = lower value 0.935 | locus YLR418C, strain cdc73, stronger effect = lower value 0.918 | locus YML016C, strain PPZ1, stronger effect = lower value 1.05 | locus YML032C, strain rad52, stronger effect = lower value 0.96 | locus YML124C, strain tub3, stronger effect = lower value 1.04 | locus YMR078C, strain ctf18, stronger effect = lower value 1.02 | locus YMR129W, stronger effect = lower value 0.945 | locus YMR223W, strain ubp8, stronger effect = lower value 0.99 | locus YMR231W, strain pep5, stronger effect = lower value 0.946 | locus YMR307W, strain GAS1, stronger effect = lower value 0.955 | locus YNL067W, strain RPL9B, stronger effect = lower value 0.969 | locus YNL209W, strain ssb2, stronger effect = lower value 0.936 | locus YNL233W, strain BNI4, stronger effect = lower value 1.02 | locus YNL250W, strain rad50, stronger effect = lower value 0.993 | locus YNL271C, strain bni1, stronger effect = lower value 0.995 | locus YNL298W, strain CLA4, stronger effect = lower value 0.934 | locus YNL307C, strain MCK1, stronger effect = lower value 1.02 | locus YNL322C, strain KRE1 (second series), stronger effect = lower value 0.953 | locus YNR052C, strain pop2, stronger effect = lower value 0.918 | locus YOL006C, strain TOP1, stronger effect = lower value 0.93 | locus YOL012C, strain htz1 1.9 | locus YOL147C, strain pex11, stronger effect = lower value 1.03 | locus YOR061W, strain CKA2, stronger effect = lower value 1.02 | locus YOR069W, strain VPS5, stronger effect = lower value 1.02 | locus YOR080W, strain dia2, stronger effect = lower value 0.928 | locus YOR136W, strain idh2, stronger effect = lower value 1.02 | locus YOR144C, strain elg1, stronger effect = lower value 0.994 | locus YOR265W, strain rbl2, stronger effect = lower value 0.935 | locus YOR316C, strain cot1, stronger effect = lower value 1.03 | locus YPR119W, strain clb2, stronger effect = lower value 1.04 | locus YPR141C, strain kar3, stronger effect = lower value 1.04 | locus YPR163C, strain tif3, stronger effect = lower value 0.993 | locus YPR167C, strain met16, stronger effect = lower value 1.02 | strain wtn01, stronger effect = lower value 0.93
active: locus YAL026C, strain drs2, stronger effect = lower value 0.838 | locus YAL030W, strain snc1, stronger effect = lower value 0.91 | locus YBL061C, strain skt5, stronger effect = lower value 0.898 | locus YBR009C, strain hhf1, stronger effect = lower value 0.772 | locus YBR023C, strain chs3, stronger effect = lower value 0.842 | locus YBR231C, strain swc5, stronger effect = lower value 0.83 | locus YBR279W, strain paf1, stronger effect = lower value 0.9 | locus YCL011C, strain gbp2, stronger effect = lower value 0.824 | locus YCL016C, strain dcc1, stronger effect = lower value 0.871 | locus YCL061C, strain MRC1, stronger effect = lower value 0.904 | locus YCL069W, strain vba3, stronger effect = lower value 0.921 | locus YDL035C, strain GPR1, stronger effect = lower value 0.824 | locus YDR069C, strain doa4, stronger effect = lower value 0.897 | locus YDR137W, strain rgp1, stronger effect = lower value 0.681 | locus YDR392W, strain spt3, stronger effect = lower value 0.41 | locus YEL003W, strain gim4, stronger effect = lower value 0.9 | locus YEL037C, strain rad23, stronger effect = lower value 0.872 | locus YEL061C, strain CIN8 (second series), stronger effect = lower value 0.913 | locus YER155C, strain BEM2 (second series), stronger effect = lower value 0.381 | locus YFR010W, strain ubp6, stronger effect = lower value 0.889 | locus YGL078C, strain dbp3, stronger effect = lower value 0.869 | locus YGL167C, strain pmr1, stronger effect = lower value 0.878 | locus YGL173C, strain kem1, stronger effect = lower value 0.897 | locus YGL227W, strain vid30, stronger effect = lower value 0.912 | locus YGL240W, strain doc1, stronger effect = lower value 0.772 | locus YGL253W, strain hxk2, stronger effect = lower value 0.718 | locus YHR013C, strain ard1, stronger effect = lower value 0.789 | locus YHR142W, strain chs7, stronger effect = lower value 0.683 | locus YJL095W, strain BCK1 (second series), stronger effect = lower value 0.823 | locus YJL164C, strain tpk1, stronger effect = lower value 0.855 | locus YJL166W, strain qcr8, stronger effect = lower value 0.824 | locus YJL187C, strain SWE1, stronger effect = lower value 0.913 | locus YKL009W, strain mrt4, stronger effect = lower value 0.801 | locus YKL160W, strain elf1, stronger effect = lower value 0.862 | locus YLL001W, strain dnm1, stronger effect = lower value 0.874 | locus YLL026W, stronger effect = lower value 0.899 | locus YLR221C, strain rsa3, stronger effect = lower value 0.872 | locus YLR258W, strain gsy2, stronger effect = lower value 0.859 | locus YLR262C, strain YPT6 (second series), stronger effect = lower value 0.728 | locus YLR320W, strain mms22, stronger effect = lower value 0.597 | locus YLR342W, strain FKS1, stronger effect = lower value 0.904 | locus YLR370C, strain arc18, stronger effect = lower value 0.894 | locus YML120C, strain ndi1, stronger effect = lower value 0.837 | locus YMR058W, strain fet3, stronger effect = lower value 0.852 | locus YMR125W, strain sto1, stronger effect = lower value 0.795 | locus YMR205C, strain PFK2, stronger effect = lower value 0.768 | locus YNL071W, strain lat1, stronger effect = lower value 0.665 | locus YNL248C, strain rpa49, stronger effect = lower value 0.884 | locus YNR049C, strain mso1, stronger effect = lower value 0.916 | locus YOR001W, strain rrp6, stronger effect = lower value 0.864 | locus YOR070C, strain gyp1, stronger effect = lower value 0.901 | locus YOR083W, strain WHI5, stronger effect = lower value 0.862 | locus YOR106W, strain vam3, stronger effect = lower value 0.806 | locus YOR184W, strain ser1, stronger effect = lower value 0.802 | locus YOR270C, strain vph1, stronger effect = lower value 0.539 | locus YOR290C, strain snf2, stronger effect = lower value 0.734 | locus YPL051W, strain arl3, stronger effect = lower value 0.854 | locus YPL078C, strain atp4, stronger effect = lower value 0.825 | locus YPL106C, strain sse1, stronger effect = lower value 0.788 | locus YPL240C, strain hsp82, stronger effect = lower value 0.923

From PubChem BioAssay AID1159580 (chemical genetic matrix, 2015)
